Assay outcomes: PubChem, National Center for Advancing Translational Sciences (NCATS)
IL-1B inflam inh: blocks inflammasome-driven IL-1 beta release | THP-1 LPS/ATP IL-1B secretion, AlphaLISA, 16 h; stronger effect = lower value | 360,000 compounds, 4.7% hits | activity change, % at 57.5 µM; in the data active = activity change below about -50%; inconclusive = mostly about -30% to -49%
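Secreted IL-1B measured by AlphaLISA bead assay after 16 h compound exposure of THP-1 cells; compounds (final up to 57.5 uM) added 1 h before LPS (250 ng/mL) and ATP (1.25 mM) stimulation; lower signal means less secretion.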
Gal4-VP16 FLuc: inhibits Gal4-VP16 luciferase reporter, ROR gamma counter-screen. Potency, µM (titrated, usually from 53.6 µM), without a hit: top-dose activity, negative = inhibition, actives largely listed as inhibitors. Drosophila S2 Gal4-VP16 UAS-luciferase, luminescence, 20 h. AID 2546. 310,000 compounds, 3.5% hits;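 also: Gal4-VP16 expression switched on by copper sulfate through the metallothionein promoter; potency is read from the fitted curve at half-maximal effect; nearly all actives have a fitted effect of over 50% in size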
RORg inh: blocks mouse ROR gamma transcriptional activity; P51450; Drosophila S2 Gal4-RORgamma UAS-luciferase reporter, 20 h; Potency, µM (top dose mostly 53.6 µM), without a hit: at the highest dose activity change, negative = inhibition, actives largely listed as inhibitors; 310,000 compounds, 5.4% hits; AID 2551; also: potency is read from the fitted curve at half-maximal effect; nearly all actives have a fitted effect of over 60% in size
Target sequence (P51450 whole entry, looked up, the tested form may be a part): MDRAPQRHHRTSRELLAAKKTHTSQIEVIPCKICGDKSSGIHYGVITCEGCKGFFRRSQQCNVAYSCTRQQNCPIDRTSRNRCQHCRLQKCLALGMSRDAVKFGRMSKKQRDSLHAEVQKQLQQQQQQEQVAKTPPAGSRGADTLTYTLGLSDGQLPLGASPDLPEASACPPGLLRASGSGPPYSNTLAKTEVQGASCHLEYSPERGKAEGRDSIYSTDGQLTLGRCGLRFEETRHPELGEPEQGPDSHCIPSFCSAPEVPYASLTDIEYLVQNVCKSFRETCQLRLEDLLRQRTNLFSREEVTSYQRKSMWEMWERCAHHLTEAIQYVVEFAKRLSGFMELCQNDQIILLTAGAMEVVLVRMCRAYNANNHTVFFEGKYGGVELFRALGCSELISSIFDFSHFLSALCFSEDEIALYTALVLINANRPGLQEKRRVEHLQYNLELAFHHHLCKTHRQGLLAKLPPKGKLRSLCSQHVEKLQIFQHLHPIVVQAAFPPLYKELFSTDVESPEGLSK
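ROR gamma transcriptional activity was tracked as Gal4-UAS luciferase output in stably transfected Drosophila Schneider cells, with compound added 1 hr before 700 uM copper sulfate induction and a 20 hr ambient-temperature incubation.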
ELG1 DNA repair: ELG1-dependent DNA repair inhibition; HEK293T ELG1-luciferase reporter, luminescence, 16 h; DNA damage induced by 5-fluorouridine; Potency, µM (doses to about 46.1 µM), for inactives: top-dose activity change, negative = inhibition, most hits filed as inhibitors; 330,000 compounds, 2.3% hits; AID 504467; also: potency is read from the fitted curve at half-maximal effect; nearly all actives have a fitted effect of over 55% in size
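In this reporter screen, reduction of luminescence relative to DMSO vehicle indicated activity. Compounds and 5-fluorouridine were added together to 2,000 cells per well, incubated for 16 hr at 37 °C, then developed with ONE-Glo.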
TDP1 cell CPT: DT40-hTDP1 cell growth loss with CPT; chicken DT40 Tdp1-/-;hTDP1 cells + 20 nM CPT, ATP luminescence, 48 h; Potency, µM (series often up to 46.2 µM), for the others: at the top dose activity change, negative = growth inhibition, usual class: inhibitors; 420,000 compounds, 12% hits; AID 686979; also: potency is read from the fitted curve at half-maximal effect; nearly all actives have a fitted effect of over 55% in size
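Cell growth measured by CellTiter-Glo luminescence after a minimum 48 h, 37 C compound exposure with 20 nM CPT in Tdp1-knockout DT40 cells stably expressing hTDP1, seeded 400/well; qHTS titration format.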
TDP1 cell noCPT: qHTS for Inhibitors of human tyrosyl-DNA phosphodiesterase 1 (TDP1): qHTS in cells in absence of CPT; 420,000 compounds, 15% hits; Potency, µM (doses to about 46.2 µM), for the others: at the highest dose activity change, negative = growth inhibition, most hits filed as inhibitors; DT40 Tdp1-/- hTDP1 cells, no CPT, ATP luminescence, 48 h; also: potency is read from the fitted curve at half-maximal effect; nearly all actives have a fitted effect of over 55% in size
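Chicken DT40 Tdp1-/- cells stably complemented with human TDP1 were seeded at 400 cells/well with DMSO in place of 20 nM camptothecin. After compound pinning, cells grew at least 48 hr at 37 °C; viability read by CellTiter-Glo luminescence.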
An asterisk follows results filed as active; i = inactive; ? = inconclusive; . = no result shown; [ ] = remark or other dose. In the library only some 21% were active in any assay of this set; here they are far more common. Unless noted, calls follow the shape of the dose curve; as a rule, active = well fitted curve in the direction sought with a large enough effect; inconclusive = small, poorly fitted or top-dose-only effect, or another doubt; inactive = no such curve, though single readings can be large; an effect the other way counts as inactive or inconclusive. % is scaled to controls: 0 for no effect and ±100 for the full control effect.

SMILES | IL-1B inflam inh | Gal4-VP16 FLuc | RORg inh | ELG1 DNA repair | TDP1 cell CPT | TDP1 cell noCPT
Cc1cc(=O)c2ccccc2n1Cc1ccccc1 | -50* | -21% | ? | ? | ? | 16µM*
COc1ccccc1CNC(=O)c1cccc(S(=O)(=O)N2CCCC2)c1 | -1 | . | . | -2% | -7% | -3%
Cc1ccc(S(=O)(=O)NCCc2nnc3ccc(SCc4ccccc4F)nn23)cc1 | . | . | . | . | 18µM* | 21µM*
N/C(=N\OC(=O)c1ccc(Cl)c(Cl)c1)c1ccccn1 | 15 | ? | ? | ? | -24% | -11%
COC(=O)C1=NN(C(=O)c2ccc(C)cc2)C(O)(c2ccc(Cl)cc2)C1 (stereo not given) | 25 | -6% | -35% | 2% | -11% | -1%
COC(CN(C)C(=O)C1CCCN(S(=O)(=O)c2ccc3c(c2)oc(=O)n3C)C1)OC (stereo not given) | 2 | -6% | -1% | 26% | 12% | 24%
O=C(CCC1N=C2c3ccccc3N=C(SCc3ccccc3Cl)N2C1=O)N1CCN(c2ccccc2)CC1 (stereo not given) | . | . | . | . | ? | 21µM*
O=c1[nH]c2ccccc2nc1/C=C/c1ccc(O)cc1 | -76* | ? | -45% | ? | ? | 15µM*
CC(O)(c1cccnc1)c1nc(-c2cccc3cccnc23)cs1 (stereo not given) | 7 | . | . | . | -22% | ?
CCN(CC)c1ccc(S(=O)(=O)N2CCOCC2)cc1NC(=O)COC(=O)/C=C/c1ccc(O)c(OC)c1 | -1 | . | . | . | ? | 21µM*
O=C(Nc1ccc(F)cc1F)c1ccccc1NC(=O)C1CC=CCC1C(=O)O (stereo not given) | 57 | 2% | -2% | 10% | ? | ?
CN1/C(=C\C(=O)COC(=O)CNC(=O)c2ccc3ccccc3c2)C(C)(C)c2ccccc21 | 68 | ? | ? | -15% | 18µM* | 10µM*
Cc1cc(C(=O)Nc2c(C)nn(Cc3ccc(Cl)cc3)c2C)no1 | 25 | -1%[10 µM] | 38% | ? | -1% | 5%
Nc1cc(S(=O)(=O)N2CCCCC2)ccc1N1CCOCC1 | 11 | 3% | 31% | -14% | -27% | ?
CC(=O)c1ccc(NC(=O)c2ncn(-c3ccccc3)n2)cc1 | . | . | . | . | ? | -17%
OC(COc1ccccc1F)CN1CCC(Cc2ccccc2)CC1 (stereo not given) | -26 | -1% | -31% | -13% | ? | ?
CCCCCC(=O)N1C[C@H](O)[C@@H](n2cc(C3CC3)nn2)C[C@@H]1c1ccc(Cl)cc1 | -7 | . | . | . | 6% | -14%
CCOc1ccc(C(=O)NCCc2ccccc2)cc1 | -24 | 8.9µM* | 8.9µM* | ? | -26% | -2%
COc1ccccc1-c1cc(-c2ccccc2)nc(SC(C(N)=O)c2ccccc2)c1C#N (stereo not given) | 15 | ? | 11µM* | -1% | ? | 23µM*
C=CCn1c(SCC(=O)Nc2c(C)n(C)n(-c3ccccc3)c2=O)nc2sc(C)c(-c3ccccc3)c2c1=O | -30 | -6% | 41% | ? | 29µM* | ?
COc1cccc(CN2CCN(C(=O)c3cc(-c4cccnc4)nc4ccc(C)cc34)CC2)c1 | 6 | -2% | 44% | ? | 23µM* | 12µM*
COc1cc(SC)ccc1C(=O)Nc1c(C)cccc1C | 21 | -19% | ? | 2% | ? | 13µM*
CCOC(=O)c1cnc(-n2nc(C)cc2C)nc1NCCO | -4 | -5% | ? | -5% | -12% | -17%
CCCOc1ccc(F)cc1-c1cc(C(=O)NCc2cc(C(F)(F)F)cc(C(F)(F)F)c2)[nH]n1 | -12 | . | . | . | ? | ?
Cc1ccc(Cl)cc1N1CCN(C(=O)c2ccc(CS(=O)Cc3ccc(Cl)cc3)o2)CC1 (stereo not given) | ? | -4% | 5% | 0% | 13µM* | ?
SMILES | IL-1B inflam inh | Gal4-VP16 FLuc | RORg inh | ELG1 DNA repair | TDP1 cell CPT | TDP1 cell noCPT
O=C(NCCc1ccccc1)Nc1ccc(Cl)cc1 | -4 | 4% | 18% | ? | -7% | -8%
C(=C\c1ccccc1)/CN1CCN(C(c2ccnc3ccccc23)c2nnnn2C2CCCC2)CC1 (stereo not given) | -29 | . | . | . | ? | 15µM*
CCOc1ccc(CCN2C(=S)N([C@@H](CC(C)C)CN3CCCC3CN3C(=S)NC[C@@H]3Cc3ccc(O)cc3)C[C@@H]2CC(C)C)cc1 (stereo not given in full) | ? | . | . | . | ? | 16µM*
CC(=O)OC[C@H]1O[C@@H](Sc2cccc3cccnc23)[C@H](OC(C)=O)[C@@H](OC(C)=O)[C@H]1OC(C)=O | 0 | -21% | ? | -4% | 18µM* | -86%
COCCn1c(SCC(=O)Nc2cccc(C(=O)OC)c2)nc2ccccc2c1=O | 35 | -2% | 25% | ? | 21µM* | ?
COc1ccc(/C=C(\NC(=O)c2ccccc2)C(=O)N/N=C/c2cccnc2)cc1 | -9 | -5% | ? | 10% | 8% | 3%
O=C(NCc1ccncc1)[C@@H]1CCCN1C(=O)[C@H]1CCCN1C(=O)c1cccc(Cl)c1 | 72 | . | . | . | -28% | -17%
Cc1cc(C)cc(NC(=S)/N=C(\N)Nc2nc(C)c3ccccc3n2)c1 | 2 | 3.2µM* | 2µM* | 18µM* | 21µM* | 15µM*
Cc1ccc(-c2csc(NC(=O)CSc3nc4ccccc4c(=O)n3CCCN(C)C)n2)cc1 | -97* | ? | ? | ? | 10µM* | 15µM*
COc1ccc(NC(=O)N2CC[C@@]3(CCCN(C(=O)c4ccco4)C3)C2)cc1 | . | -15% | -2% | . | 4% | 2%
CCN(CC)c1ccc2cc(-c3nc(-c4ccccc4F)no3)c(=O)oc2c1 | . | . | . | . | -16% | ?
COc1cc2c(cc1OC)-c1cc(Nc3ccc(F)cc3)nc(=O)n1CC2 | -51* | -9% | 12% | -4% | ? | ?
Cc1c(NC(=O)c2ccccc2)cc(C(C)C)c(O)c1S(=O)(=O)c1ccc(Cl)cc1 | . | . | . | . | 21µM* | ?
CC(C)COc1cccc(-c2cc(C(=O)N/N=C/c3ccncc3)c3ccccc3n2)c1 | i | ? | -36% | ? | 9.2µM* | ?
CC/C=C1/N=C2C(=O)N(C)C(=O)N=C2N(C)N1 | . | . | . | . | 0.089µM* | ?
